Only some compounds are listed: those with a hit (about 9.9% of all), similar ones and a draw of the others.
KB-V1 MDR tox: kills drug-selected multidrug resistant KB-V1 cells | Potency, µM (series often up to 46.1 µM), usual class: cytotoxic | actives 3.4% (n = 400,000) | KB-V1 MDR cells viability, CellTiter-Glo, 72 h; further: potency means the concentration at half of the fitted maximal effect; on the % scale 0 is the no-effect control and ±100 the full control effect; nearly all actives have a fitted effect of over 60% in size
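KB-V1 MDR subline cells in DMEM (phenol-red free, 10% FBS) exposed to compounds in qHTS concentration series for 72 h at 37 degrees C. Viability read by CellTiter-Glo luminescence; concentration-effect curves fitted after normalization and correction.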
IL-1B inflam inh: inflammasome signaling inhibition, IL-1 beta readout. THP-1 LPS/ATP IL-1B secretion, AlphaLISA, 16 h; active compounds read low. activity change, % at 57.5 µM. actives 4.7% (n = 360,000). AID 743279; in the data active means activity change below about -50%; inconclusive means mostly about -30% to -49%; further: on the % scale 0 is the no-effect control and ±100 the full control effect
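THP-1 cells pretreated 1 hr with compounds (up to 57.5 uM final), then stimulated with LPS (250 ng/mL final) plus ATP (1.25 mM final); secreted IL-1B measured by AlphaLISA after 16 hr, decreased signal indicating inhibition.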
SW480 rerep: DNA re-replication induction in SW480 cells. SW480 DNA re-replication, Hoechst DNA content imaging, 48 h. AID 624297. Potency, µM (doses to about 46.1 µM), without a hit: top-dose re-replication activation, usual class: activators. actives 1.8% (n = 340,000); further: potency means the concentration at half of the fitted maximal effect; % of control where 0% means no effect; nearly all actives have a fitted effect of over 55% in size
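Quantitative HTS format with DMSO vehicle controls; 48 hr drug incubation at 37 C, then 40 min Hoechst staining and scanning imager measurement at 405 nm excitation.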
MCF10A rereplic: DNA re-replication induction in MCF 10a cells; AID 624296; actives 2.9% (n = 350,000); MCF 10A DNA re-replication, Hoechst nuclear intensity, 48 h; Potency, µM (series often up to 46.1 µM), for inactives: at the highest dose activity, positive = re-replication, most hits filed as activators; further: potency means the concentration at half of the fitted maximal effect; % of control where 0% means no effect; nearly all actives have a fitted effect of over 50% in size
KB-3-1 cytotox: KB-3-1 parental cell cytotoxicity | KB-3-1 viability, CellTiter-Glo ATP luminescence, 72 h | Potency, µM (highest dose often 46.1 µM), most hits filed as cytotoxic | actives 1.4% (n = 400,000) | AID 1347075; further: potency means the concentration at half of the fitted maximal effect; on the % scale 0 is the no-effect control and ±100 the full control effect; nearly all actives have a fitted effect of over 60% in size
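Parental KB-3-1 viability, qHTS format: 72 h compound exposure, 37 °C; CellTiter-Glo; media-only wells and DMSO plates as controls; concentration-effect fits on corrected data.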
Starred values were filed as active, the others as inactive; i = inactive; ? = inconclusive; nt = no result given. Unless noted, the call rests on the fitted dose curve; in most records, active means well fitted curve in the direction sought with a large enough effect; inconclusive means small, poorly fitted or top-dose-only effect, or another doubt; inactive means no such curve, though single readings can be large; an effect the other way counts as inactive or inconclusive.

SMILES	KB-V1 MDR tox	IL-1B inflam inh	SW480 rerep	MCF10A rereplic	KB-3-1 cytotox
O=C(Nc1ccc(F)cc1)c1oc2ccccc2c1NC(=O)C1CCCC1	13µM*	-7	-9%	9%	i
O=C(c1ccc(Cl)cc1)N1CCC(O)(CSc2ccc(Cl)cc2)CC1	i	-14	1%	16%	0.0007µM*
CN(C(=O)COC(=O)c1ccc([N+](=O)[O-])cc1N)c1ccccc1	i	12	-1%	-3%	i
COC(=O)[C@]12CCCCC=C1N(CCc1ccc(OC)c(OC)c1)C(=O)[C@H](CC(=O)NCCCCc1ccccc1)C2	?	?	nt	nt	i
CCOc1ccc(CCNC(=O)c2ccccc2OCc2c(C)noc2C)cc1OCC	?	-7	5%	9%	i
[O-][n+]1ccccc1/C=C/c1ccccc1	i	-18	-8%	3%	i
C=CCN(c1ccccc1)S(=O)(=O)c1cccc(C(=O)NCC2CCCO2)c1 (centres undefined)	?	5	2%	5%	i
C#CCn1c2ccccc2c2nc3ccccc3nc21	18µM*	2	-2%	-9%	i
O=C(OCC#Cc1c(COC(=O)c2ccccc2)nnn1Cc1ccccc1)c1ccccc1	i	4	8%	?	i
CC1(c2ccc3ccccc3c2)NC(=O)N(CC(=O)N2CCN(Cc3ccc(C#N)cc3)CC2)C1=O (centres undefined)	?	-6	?	9%	i
NS(=O)(=O)c1ccc(NC(=S)Nc2ccc(S(=O)(=O)N3CCCC3)cc2)cc1	i	4	-23%	22%	i
Cc1ccc(C)c(-n2cc[nH]c2=S)c1	i	4	-1%	-4%	i
CCOCC(=O)Nc1cc([N+](=O)[O-])ccc1OC	i	21	?	-2%	i
COc1cc2cc(-c3ccc(O)cc3O)nc(C)c2cc1OC	6.5µM*	-73*	12%	?	?
CCN1C=C(Cc2cccs2)C2=C(C1)C(c1cccs1)C(C#N)=C(N)O2 (centres undefined)	i	-26	25%	21µM*	?
CN(CC(=O)Nc1c(Cl)cccc1Cl)C(=O)Cc1ccsc1	i	9	0%	-1%	i
CCc1noc(C)c1C(=O)Nc1nc(-c2ccc(Cl)cc2Cl)cs1	?	?	13%	16µM*	?
O=C1/C(=C/c2ccccc2)CCc2ccc(Cl)nc21	21µM*	-105*	?	?	i
COc1ccc(-c2noc(CCC(=O)NCC3CCN(Cc4cccc(C)c4)CC3)n2)cc1	i	-72*	8%	26%	i
O=S(=O)(NCc1ccc(F)cc1)c1ccc(N2CCCCS2(=O)=O)cc1	i	nt	nt	nt	?
O=C(Cn1cnc2c(nnn2Cc2ccc(F)cc2)c1=O)Nc1ccc2c(c1)OCCO2	i	15	?	16µM*	i
Cc1ccc(C(=O)N2CCCCC2)cc1S(=O)(=O)N1CCCC1	i	11	1%	0%	i
CCCCn1nnnc1C(c1cccc2ccccc12)N1CCN(C/C=C/c2ccccc2)CC1 (centres undefined)	?	-59*	nt	nt	?
CCOC(=O)N1CCN(C(=O)c2ccc(CSc3ccc(Cl)cc3)cc2)CC1	i	-80*	0%	0%	i
C=CCN(CC=C)C(=S)NC(=O)c1ccc([N+](=O)[O-])cc1	?	5	3.7µM*	?	?
CC(=NNC(=S)N1CCN(c2ccccn2)CC1)c1ccccn1	7.3µM*	41	?	0%	i
O=C(CN1CCN(S(=O)(=O)c2ccc(F)c(Cl)c2)CC1)N1CCc2ccccc21	3.3µM*	13	-5%	-3%	?
CC(C)OCCCNC1=C(Cl)C(=O)c2ccccc2C1=O	i	nt	-4%	?	i
CCN(C(=O)COC(=O)/C=C/c1cnc2ccccc2n1)c1ccccc1	i	-13	-15%	?	i
C/C(=N\NC(=O)c1cc2c(s1)CCC(C)C2)c1ccncc1 (centres undefined)	?	0	-4%	15µM*	?
